High-throughput results deposited in PubChem by National Center for Advancing Translational Sciences (NCATS).
Sampled rows, rich in hits. Any-hit rate of the full collection: about 7.3%.
Rab9 promoter act – Rab9 promoter activation; 2.8% of 320,000 active; Potency, µM (doses to about 9.22 µM), for inactives: at the highest dose activation, negative = inhibition, most hits filed as activators; Huh7 Rab9 promoter-luciferase reporter, luminescence, 24 h; note: % of control where 0% means no effect; nearly all actives have a fitted effect of over 60% in size
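Luminescence read-out: Huh7 cells stably expressing Rab9-luciferase, treated 24 h with compound at 37 °C, then lysed with luciferase reagent for 10 min at ambient before reading.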
NPC1 prom act – activates the NPC1 promoter; Huh7 NPC1 promoter luciferase reporter, 24 h; 2.4% of 320,000 active; Potency, µM (top dose mostly 9.22 µM), for inactives: at the highest dose activation, actives largely listed as activators; AID 485313; note: % of control where 0% means no effect; nearly all actives have a fitted effect of over 60% in size
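Cells: Huh7 expressing luciferase under the NPC1 promoter, 1500/well. Seeded 2 h, compound added, incubated 24 h at 37 °C. Luciferase reagent, 10 min ambient, then luminescence.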
FLuc counter – counter-screen for miR-21 project: firefly luciferase inhibitors or activators; P08659; purified FLuc, Km substrates, luminescence inhibition; Potency, µM (titrated, usually from 57.5 µM), for the others: at the top dose activity change, negative = inhibition, most hits filed as inhibitors; 6.9% of 360,000 active; AID 588342;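 note: plate controls were vehicle for no effect and reference inhibitor for full effect; nearly all actives have a fitted effect of over 55% in size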
Target sequence (P08659 whole entry, looked up): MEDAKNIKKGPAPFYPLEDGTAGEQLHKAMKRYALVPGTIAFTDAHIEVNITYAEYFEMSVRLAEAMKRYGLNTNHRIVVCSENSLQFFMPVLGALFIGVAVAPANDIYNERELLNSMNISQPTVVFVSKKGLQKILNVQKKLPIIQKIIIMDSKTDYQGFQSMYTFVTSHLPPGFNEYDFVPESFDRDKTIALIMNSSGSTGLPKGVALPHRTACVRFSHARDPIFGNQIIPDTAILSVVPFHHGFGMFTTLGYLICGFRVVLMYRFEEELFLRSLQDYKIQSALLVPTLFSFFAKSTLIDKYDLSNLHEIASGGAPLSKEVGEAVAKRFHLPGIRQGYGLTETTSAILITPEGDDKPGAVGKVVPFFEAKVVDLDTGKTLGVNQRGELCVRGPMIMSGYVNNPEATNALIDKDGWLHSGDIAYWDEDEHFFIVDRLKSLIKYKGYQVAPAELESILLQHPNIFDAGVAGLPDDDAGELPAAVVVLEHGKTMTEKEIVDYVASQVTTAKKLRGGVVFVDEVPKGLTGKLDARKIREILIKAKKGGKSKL
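Purified P. pyralis luciferase, 10 nM final, with Km-level 10 uM D-luciferin and 10 uM ATP in 50 mM Tris acetate pH 7.5, 10 mM Mg acetate, 0.01% Tween-20, 0.05% BSA; 6-point qHTS titration about 60 µM downward; luminescence read.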
SMN2 splice up – increases expression of the SMN2 splice variant; HEK293 SMN2-luciferase splicing reporter, luminescence, 30-36 h; Potency, µM (highest dose often 46.1 µM), for inactives: at the highest dose activity change, positive = activation, most hits filed as activators; 2.8% of 210,000 active; note: % of control where 0% means no effect; nearly all actives have a fitted effect of over 55% in size
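HEK293 cells carry an SMN2 minigene-luciferase reporter in which exon 7 inclusion puts luciferase in frame. Cells were seeded at 2000 cells/well, attached for 10-12 hours, then exposed to compounds for 30-36 hours at 37C before ONE-Glo luminescence.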
ELG1 genotox – genotoxicity induction in ELG1-luciferase HEK293T cells | HEK293T ELG1-luciferase reporter, luminescence, 16 h | Potency, µM (doses to about 46 µM), for inactives: at the top dose activity change, positive = activation, actives largely listed as activators | 1.3% of 330,000 active; note: % of control where 0% means no effect; nearly all actives have a fitted effect of over 60% in size
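Quantitative HTS format in 1536-well plates. HEK293T ELG1-luciferase reporter cells receive test compound and are incubated 16 hr at 37 °C, 5% CO2; ONE-Glo added, 30 min room temperature, then luminescence read.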
KinaseGlo FLuc – counter-screen: inhibitors of Kinase-Glo firefly luciferase; Q27757; Kinase-Glo luciferase, ATP luminescence, 8 min; Potency, µM (series often up to 38.3 µM), for inactives: top-dose activity change, negative = inhibition, most hits filed as inhibitors; 0.28% of 200,000 active; AID 1379; note: % is set by controls: 0 for no effect and ±100 for the full control effect; nearly all actives have a fitted effect of over 60% in size
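Kinase-Glo luciferase light output from ATP and luciferin was measured with 10 uM ATP, within the enzyme's linear range. Buffer: 50 mM imidazole pH 7.2, 50 mM KCl, 7 mM MgCl2, 0.01% Tween 20, 0.05% BSA; luminescence read after 8 min at ambient temperature.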
An asterisk follows results filed as active; ? = inconclusive; . = no result shown; [ ] = remark or other dose. Calls come from the whole dose curve; as a rule, active = well fitted curve in the direction sought with a large enough effect; inconclusive = small, poorly fitted or top-dose-only effect, or another doubt; inactive = no such curve, though single readings can be large; an effect the other way counts as inactive or inconclusive. Potency is the fitted concentration of half-maximal effect.

SMILES	Rab9 promoter act	NPC1 prom act	FLuc counter	SMN2 splice up	ELG1 genotox	KinaseGlo FLuc
CCCCCn1c(=O)c(C(=O)Nc2nc3ccccc3[nH]2)c(O)c2ccccc21	-7%	-4%	1%	.	-7%	.
CC/C(=N\Nc1ccccc1)c1c(O)n(C)c(=O)n(C)c1=O	-13%	1%	-2%	-39%	0%	3%
COC(=O)c1cn(CCOc2ccccc2)c2ccccc12	2%	22%	?	23%	21µM*	0%
C[C@@H]1O[C@@H](O[C@H]2C[C@@H](O)[C@]3(CO)[C@H]4[C@H](O)C[C@]5(C)[C@@H](C6COC(=O)C6)CC[C@]5(O)[C@@H]4CC[C@]3(O)C2)[C@H](O)[C@H](O)[C@H]1O (some centres undefined)	-37%	-45%	5%	0.79µM*	-22%	14%
NC[C@@H](O)CSP(=O)(O)O	.	.	.	-15%[9.22 µM]	.	-3%[7.66 µM]
O=C(O)CCn1cc(C=C2C(=O)NC(=S)NC2=O)c(-c2ccccc2)n1	5%	3%	24µM*	11%	2%	-7%
[O-][Br+2]([O-])O	.	.	.	-4%	.	.
O=NN(c1ccccc1)c1ccccc1	.	.	.	-6%	.	.
O=C(Nc1ccc2ccccc2c1)c1nn(C23CC4CC(CC(C4)C2)C3)cc1Br	4%	-4%	0%	3%	-3%	-2%
CCc1ccc2nc(N3CCC(C(=O)N4CCC5(CC4)OCCO5)CC3)sc2c1	12%	0%	9.5µM*	-83%	?	2%
CSc1cccc(CNC(=O)C2CCC(=O)N(Cc3cccc(C(F)(F)F)c3)C2)c1 (centres undefined)	?	?	17µM*	.	?	.
CN1C(=O)C(=Cc2c(OCc3cnc(Cl)s3)ccc3ccccc23)C(=O)N(C)C1=O	?	22%	19µM*	3%	?	1%
NC(N)=N/N=C/c1cn(-c2ccccc2)nc1-c1cccs1	-3%	0%	4.3µM*	-14%	1%	-5%
Cc1ccc(Cn2cc(C=O)c(-c3ccc(C)cc3)n2)cc1	?	25%	17µM*	?	?	2%
CN(C)CS/C(N)=N/[C@H](O)C(Cl)(Cl)Cl	.	.	.	11%[9.22 µM]	.	-1%[7.66 µM]
Cc1cc[c]([Sb]2[O]C([C@H](O)[C@H](O)C(=O)O)[C@@H](CO)[O]2)cc1 (some centres undefined)	.	.	.	3%[9.22 µM]	.	0%[7.66 µM]
CCOC(=O)c1ncc2[nH]c3ccc(OCc4ccccc4)cc3c2c1COC	.	.	.	.	.	-2%[39.9 µM]
O=C1N=C(N2CCCCC2)SC1=C1CCCCC1	2.8µM*	?	13µM*	29%	16µM*	-15%
CN(C)c1ccc(/C=C/C=C/c2sc3ccccc3[n+]2C)cc1	-35%	-26%	?	.	-10%	.
Nc1ncnc2c1ncn2[C@@H]1O[C@H](COP(=O)(O)OP(=O)(O)OP(=O)(O)O)[C@H]2OC3(O[C@H]21)C([N+](=O)[O-])=CC(=[N+]([O-])[O-])C=C3[N+](=O)[O-] (some centres undefined)	.	.	.	.	.	2.8µM*
Cc1ccc(Cl)cc1N1CCN(C(=O)C2CCCN(S(=O)(=O)c3ccc(Br)s3)C2)CC1 (centres undefined)	.	.	1%	-32%	.	.
COc1cc(/C=C/[N+](=O)[O-])ccc1O	1%	-6%	?	?	-18%	-1%
CO[C@@H]([CH2][Hg])CN1C(=O)c2ccccc2S1(=O)=O.Cn1c(=O)c2nc[nH]c2n(C)c1=O	.	.	.	-9%[9.22 µM]	.	1%[7.66 µM]
Cn1cnc2cc(NC(=O)c3ccc(Cl)cc3)ccc21	2.8µM*	2.8µM*	12µM*	11µM*	?	0%
C/C(=N\OC(=O)NC(C)C)c1sc(-c2ccc(Cl)cc2)nc1C	?	?	13µM*	?	?	-20%
SMILES	Rab9 promoter act	NPC1 prom act	FLuc counter	SMN2 splice up	ELG1 genotox	KinaseGlo FLuc
C/C(=N\OC(=O)NC(C)C)c1sc(-c2ccccc2)nc1C	?	4µM*	?	21%	6%	-9%
Nc1c(C(=O)Nc2ccc(Cl)cc2)sc2nc3c(cc12)N1CCC3CC1	.	.	-15%	-5%	.	.
N[C@H](Cc1c[nH]c2ccccc12)P(=O)(O)O	.	.	.	1%[9.22 µM]	.	1%[7.66 µM]
Cc1cc(C(=O)Nc2ccc(CC(=O)O)cc2)c(C)o1	3%	-8%	11µM*	.	0%	.
O=C(O)CCn1cc(C=C2C(=O)NC(=S)NC2=O)c(-c2cc3ccccc3oc2=O)n1	12%	2%	17µM*	-25%	0%	-8%
CCNC(=O)O/N=C(\C)c1sc(-c2ccc(Cl)cc2)nc1C	3.5µM*	1.4µM*	2.7µM*	29%	?	?
O=C(O)C[C@H]1OCC=C2CN3CC[C@@]45C6=CC(=O)C(=O)C([N+](=O)[O-])=C6N[C@H]4[C@H]1[C@H]2C[C@@H]35	.	.	.	-15%[9.22 µM]	.	-2%[7.66 µM]
COc1cc2c(cc1OC)[C@@]13CCN4C=C5CCO[C@H]6CC(=O)N2[C@@H]1C6[C@H]5C[C@H]43 (some centres undefined)	.	.	.	-13%[9.22 µM]	.	-4%[7.66 µM]
O=C(Cc1ccccc1)OCC(=O)c1ccccc1	0%	-4%	6.7µM*	.	-2%	.
O=C1N[C@@]2(CN3CCC2CC3)C(=O)N1CN(Cc1ccccc1)c1ccccc1	.	.	.	2%[9.22 µM]	.	-3%[7.66 µM]
O=C1NC(=O)N(c2cccc(Cl)c2)C(=O)/C1=C\c1ccc(Sc2nc3ccccc3[nH]2)o1	-1%	-2%	24µM*	7%	0%	-7%
O=C(C1CCN(c2nc3ccc(Br)cc3s2)CC1)N1CCC2(CC1)OCCO2	-12%	-2%	13µM*	-77%	?	-3%
CCCCC/C=C\C/C=C\C/C=C\C/C=C\CCCC(=O)NCCCl	.	.	.	.	.	-4%[39.9 µM]
CC1(C)CCC(C)(C)c2c1ccc(O)c2Cc1c(O)ccc2c1C(C)(C)CCC2(C)C	.	.	.	-7%[9.22 µM]	.	-2%[7.66 µM]
COC(=O)c1ccc(CC(C(=O)c2ccccc2)N(C)C)cc1 (centres undefined)	?	?	15µM*	.	?	.
CC(C)Oc1ccc(CNC(=O)Oc2ccccc2)cc1	3.2µM*	3.5µM*	6.7µM*	.	5%	.
Nc1nc(N)c(Cn2ccnc2)c(=O)[nH]1	.	.	.	-3%[9.22 µM]	.	0%[7.66 µM]
c1ccc(OCCSc2nc3ccccc3[nH]2)cc1	29%	?	17µM*	?	13%	1%
COc1ccc(N2CCN(Cc3nc4ccccc4[nH]3)CC2)cc1	29%	2%	2%	.	15%	.
CN1C(=O)C(=Cc2ccccc2OCc2ccccc2Cl)C(=O)N(C)C1=O	-4%	-4%	?	6%	-1%	-2%
Cc1ccc(C2(c3ccc(C)c(O)c3C)CCN(C)CC2)c(C)c1O	.	.	.	-5%[9.22 µM]	.	1%[7.66 µM]
O=C(c1ccccc1)c1ccc(N=Nc2c(O)[nH]c(=O)[nH]c2=O)cc1	?	-9%	1%	3%	12%	0%
COc1ccccc1OCCCn1cc(C=O)c2ccccc21	0.5µM*	?	?	.	-1%	-2%
Cc1cc(/C=C2/C(=O)NC(=O)N(Cc3ccco3)C2=O)c(C)n1-c1ccccc1	0%	1%	5.4µM*	-28%	6%	-3%
